For 8 molecules, growth results are on record in PubChem BioAssay (NCI).

Common to all, as to test: NCI-60 one-dose screen, 48 h (100 = growth as untreated, 0 = no growth, -100 = all killed)
Experiment [1] has as its system HCT-15 colon. As to conditions: 10 µM unless noted.
In experiment [2] the test system is HT29 colon. As to conditions: 10 µM unless noted.
In experiment [3] the test system is SNB-75 CNS. Particulars: 10 µM unless noted.
Experiment [4] concerns SNB-19 CNS. As to conditions: 10 µM unless noted.
Experiment [5] deals with U251 CNS. Particulars: 10 µM unless noted.
The test system of experiment [6] is PC-3 prostate. Particulars: 10 µM unless noted.
The test system of experiment [7] is SK-MEL-5 melanoma. As to conditions: 10 µM unless noted.
Experiment [8] concerns UACC-62 melanoma. Particulars: 10 µM unless noted.
For experiment [9], the system named is LOX IMVI melanoma. As to conditions: 10 µM unless noted.
For experiment [10], the system named is SK-MEL-28 melanoma. Particulars: 10 µM unless noted.
Experiment [11] has as its system SK-MEL-2 melanoma. As to conditions: 10 µM unless noted.
The test system of experiment [12] is EKVX NSCLC. As to conditions: 10 µM.
Experiment [13] has as its system SN12C renal. As to conditions: 10 µM unless noted.
The test system of experiment [14] is UO-31 renal. As to conditions: 10 µM unless noted.
The subject of experiment [15] is TK-10 renal. As to conditions: 10 µM unless noted.
In experiment [16] the test system is ACHN renal. Particulars: 10 µM unless noted.
In experiment [17] the test system is CAKI-1 renal. Particulars: 10 µM unless noted.
In experiment [18] the test system is A498 renal. Particulars: 10 µM unless noted.
For experiment [19], the system named is CCRF-CEM leukemia. As to conditions: 10 µM.
Experiment [20] has as its system MOLT-4 leukemia. Particulars: 10 µM unless noted.

The structures appear in SMILES notation. This is part of a sample that, as a whole, favours compounds with a hit. Of some 83,000 tested, about 20% had one in any assay.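 How to read the values: 0–100, growth inhibition (40 = 60% inhibited); 0, no net growth; -100 to 0, cell death (-40 = 40% of starting cells died; -100 = all dead).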 Unmarked numbers belong to inactive results. The source made the active and inactive calls. The calls were made as follows: active = growth percent below 10; inactive = the rest.

Take `CC1(C)NCCC[C@]2(C)[C@H]3CC=C4[C@@H]5C[C@](C)(COC(=O)c6ccccc6C(=O)O)CC[C@]5(C)CC[C@@]4(C)[C@]3(C)CC[C@@H]12`: the growth in experiment [1] is 43.8%; in experiment [2] it was 9.9% (active); in experiment [3], 74.7%; in experiment [4], 68.9%; in experiment [5], 41.1%; in [6], 43.1%. The growth is 77.5% in experiment [7]; 88.2% in experiment [8]; 54.4% in [9]; 93.4% in experiment [10]; 83.5% in experiment [11]; 86.7% in experiment [12]. In addition, the growth is 65.5% in experiment [13]; 87.4% in experiment [14]; 36% in experiment [15]; 43.3% in [16]; 86% in experiment [17]; 107% in experiment [18]. In addition, the growth in experiment [19] was 35.8%; in experiment [20], 20.5%.

With `O=C(O)c1occ(Cl)c1Cl`, the growth in [1] was 105%; in [2], 122%; in [3] it was 99.2%; in experiment [4] it was 109%; in experiment [5], 104%; in experiment [6], 109%. Moreover, the growth in experiment [7] is 113%; in experiment [8], 112%; in experiment [9] it was 99.7%; in experiment [10], 116%; in experiment [11], 120%; in [12], 100%. The growth in experiment [13] is 109%; in experiment [14] it was 97%; in experiment [15], 111%; in experiment [16], 109%; in experiment [17], 104%; in [18], 90.4%. In addition, the growth in experiment [19] is 105%; in [20], 111%.

For `COc1ccc(C(=O)CN2C(=O)NC(c3ccccc3)(c3ccccc3)C2=O)cc1`, the growth in [1] is 99.5%; in experiment [2] it was 100%; in experiment [3], 86.7%; in experiment [4] it was 102%; in experiment [5], 101%; in experiment [6], 95%. The growth in experiment [7] is 99.7%; in experiment [8], 99.4%; in experiment [9], 98%; in experiment [10], 103%; in experiment [11], 99.6%; in experiment [12], 98.9%. Also, the growth in experiment [13] was 101%; in experiment [14] it was 71.2%; in [15] it was 117%; in experiment [16] it was 104%; in experiment [17] it was 93.6%; in experiment [18], 70.5%. Moreover, the growth in [19] was 94.8%.

Regarding `COC(=O)c1ccc2[nH]c(O)c(C(=Nc3ccc(N(C)C(=O)CN4CCN(C)CC4)cc3)c3ccc(N)cc3)c2c1`, the growth in [1] was 99.4%; in experiment [2], 42.6%; in experiment [3], 42.5%; in [4], 83.9%; in [5] it was 82.2%; in experiment [6], 83.4%. Besides, the growth is 85.2% in experiment [7]; 110% in [8]; 74.6% in [9]; 87.1% in experiment [10]; 93.1% in experiment [11]; 95.5% in experiment [12]. Besides, the growth is 50.4% in experiment [13]; 75.6% in [14]; 76.4% in experiment [15]; 94.7% in [16]; 63.9% in [17]; 92.7% in experiment [18]. Further, the growth in experiment [19] was 60.4%; in experiment [20], 52.3%.

For the molecule `Cc1ncc(C(=O)Nc2ccc(CN3CCN(C)CC3)c(C(F)(F)F)c2)cc1C#Cc1c(N)ncc2ccc(F)cc12`, the growth in [1] was -93.2% (active); in experiment [2], -87.4% (active); in [3] it was -3.33% (active); in [4] it was -99.6% (active); in [5], -88.3% (active); in experiment [6], -83.6% (active). Moreover, the growth in experiment [7] is -70.2% (active); in [8], -28.7% (active); in experiment [9], -74.2% (active); in [10], -85.8% (active); in [11], 0.14% (active); in experiment [12], -7.75% (active). Also, the growth in experiment [13] was 19.1%; in experiment [14] it was 6.12% (active); in [15], -89.2% (active); in experiment [16] it was -15.8% (active); in experiment [17] it was 20.8%; in experiment [18] it was -65.1% (active). Moreover, the growth in experiment [19] is -47.6% (active); in [20], -57.9% (active).

In the case of `CC1(c2ccc(Br)cc2)NC(=O)NC1=O` (stereo unspecified), the growth is 106% in [1]; 106% in experiment [2]; 99.3% in [3]; 105% in experiment [4]; 97.2% in [5]; 103% in experiment [6]. Further, the growth in [7] was 104%; in [8], 101%; in experiment [9] it was 100%; in experiment [10], 112%; in experiment [11], 122%; in experiment [12], 109%. Also, the growth in [13] is 100%; in experiment [14], 94.9%; in experiment [15], 106%; in experiment [16], 104%; in experiment [17], 97.8%.

Turning to `COc1ccc(Cn2cc3c(c2-c2ccccc2)CCc2cnoc2-3)cc1N`, the growth in [1] was 20%; in experiment [2], 10.5%; in experiment [3] it was 29.1%; in experiment [4], 44.5%; in experiment [5] it was 24.8%; in [6] it was 23.7%. For the same molecule, the growth was 8.52% (active) in experiment [7]; 42.4% in experiment [8]; 31.4% in [9]; 63.6% in experiment [10]; 41% in [11]; 16.5% in [12]. Moreover, the growth in experiment [13] is 36.2%; in experiment [14] it was 29.7%; in [15], 76.2%; in [16], 31%; in experiment [17], 7.24% (active); in experiment [18], 1.34% (active). Besides, the growth in experiment [19] is 18%; in experiment [20] it was 25.3%.

In the case of `CCS(=O)(=O)OCCO[C@H]1Cc2cc3ccc(=O)oc3cc2OC1(C)C`, the growth in experiment [1] is 109%; in experiment [2] it was 101%; in experiment [3], 101%; in experiment [4], 105%; in experiment [5], 96.7%; in experiment [6], 101%. Besides, the growth in [7] is 101%; in [8] it was 102%; in experiment [9], 109%; in [10], 116%; in [11], 96.8%; in experiment [12], 107%. The growth is 107% in experiment [13]; 86.9% in experiment [14]; 102% in experiment [15]; 107% in experiment [16]; 95% in [17]; 102% in experiment [18]. Besides, the growth in experiment [19] is 115%; in experiment [20], 107%.
